Data: PubChem BioAssay (EPA / NIEHS)
Where a structure was tested more than once in an assay, its records may differ in their call. Activity calls are given as the source filed them. Rule for the calls: active = hit-call score of the fitted dose curve at least 0.9, where 1 is the maximum; inactive = score below 0.9.

Read-out: Cytochrome P450 (CYP1A2), CYP1A2 (gene 1544)
Assay: LTEA_HepaRG_CYP1A2: Life Technologies and Expression Analysis (LTEA) Assay for Cytochrome P450 (CYP1A2) using HepaRG (AID 2283479);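 for AC50: TaqMan qRT-PCR transcript level normalized to ACTB GAPDH and POLR2A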
Details: mRNA level, 48 h; actives raise or lower the signal
Protocol: LTEA_HepaRG is a cell based, multiplexed-readout assay that uses HepaRG, a human liver cell line, with measurements taken at 48 hours after chemical dosing on a 96-well plate.LTEA_HepaRG_CYP1A2 is one of 102 assay component(s) measured in the LTEA HepaRG cell culture assay. It is a marker of NR mediated metabolism.Data from the assay component LTEA_HepaRG_CYP1A2 was analyzed into 1 endpoint. This assay endpoint, LTEA_HepaRG_CYP1A2, was analyzed with bidirectional fitting relative to DMSO as the negative control and baseline of activity. Using a type of inducible reporter, measures of mRNA induction for gain or loss-of-signal activity can be used to understand regulation of transcription factor activity. To generalize the intended target to other relatable targets, this assay endpoint is annotated to the cyp intended target family, where the subfamily is xenobiotic metabolism.
A total of 1060 chemcials from the ToxCast library were tested in eight-point concentration-response experiments. Cell culture and cytotoxicity assays were conducted at Thermo Fisher Scientific's Custom Services facility (Madison, WI). A single lot of human HepaRG cells (Thermo Fisher Scientific, Frederick, MD) was used for the cell culture experiments. 96-well format collagen type I coated plates of human HepaRG cells were prepared using established methods. Briefly, cryopreserved HepaRG cells were thawed, plated at a density of approximately 100,000 cells/well in HepaRG Thaw, Plate, and General Purpose media (HPRG770, Thermo Fisher Scientific), and incubated for 48 hours. 0.5% DMSO was selected as vehicle control to balance the requisite need of DMSO in HepaRG cultures to maintain differentiation (for example, baseline metabolism, proportions of hepatocytes vs. cholangiocytes), while enabling further hepatic receptor pathway activation (for example, PXR and CAR) in response to chemical exposure. 48 hours after plating, the culture medium was replaced with HepaRG Serum-Free Incudtion Media. Cells were exposed to each test chemical in duplicate and maintained in CO2 incubators for another 48 hours. Chemical plates were thawed to room temperature and 200x concentrations of treatment groups were prepared. 8-point conentration-reponse curves were made with the highest exposure at 100 uM, followed by half-log dilutions, all in 0.5% DMSO. Each test plate contained variouse controls, induction positive controls (1mM phenobarbital), cytotoxicity positive controls ([…] aflatoxin B1), vehicle controls (0.5% DMSO), and total lysis controls (0.5% DMSO). Cell morphology images were taken using an Essen IncuCyte FLR automated microscope, with six 96-well plates imaged in about 24 minutes. Images were captured and exported and JPEG files. Spent culture media was transfered to black-well plates for the LDH assay, and remaining media was sorted at -80 C for later use. Cells were treated with RLT buffer and frozen until shipped for gene expression analysis. Total RNA was isolated from the cell suspension in 75 uL of Buffer RLT (Qiagen, Germantown, MD 20874) by Quintiles/Expression Analysis (Durham, NC) using a custom isolation procedure. Total RNA from each plate well was transferred to a preamplification plate. Fluidigm's 96.96 Dynamic ArrayTM (Fluidigm, Amsterdam, the Netherlands) technology was used for gene expression analyses by quantitative reverse transcription polymerase chain reaction (qRT-PCR, performed by Quintiles/Expression Analysis, Durham, NC)89. Standard TaqManTM Assays (Applied Biosystems/ThermoFisher Scientific, Foster City, CA) were used to assess the expression of 93 genes selected based on their selectivity and sensitivity to important hepatic receptors known to be modulated by environmental chemicals; importance in human hepatocyte functionality; and hepatotoxicity. […]

Compound | outcome | AC50
Oc1ccccc1-c1ccccc1 | inactive | –
CCNc1nc(Cl)nc(NC(C)C)n1 | – | 50 µM (active)
CCCCNC(=O)OCC#CI | – | 31.1 µM (active)
O=C(Nc1ccccc1)Nc1ccnc(Cl)c1 | – | 25.8 µM (active)
CON(C)C(=O)Nc1ccc(Cl)c(Cl)c1 | – | 29.8 µM (active)
CCCC1COC(Cn2cncn2)(c2ccc(Cl)cc2Cl)O1 (stereo not given) | – | 50 µM (active)
COc1nc(NC(C)C)nc(NC(C)C)n1 | – | 44.9 µM (active)
CCCCOC(=O)c1ccccc1C(=O)OCCCC | inactive | –
CC(Oc1ccc(Cl)cc1Cl)C(=O)O (stereo not given) | inactive | –
CCCCNC(=O)n1c(NC(=O)OC)nc2ccccc21 | – | 20.7 µM (active)
COC(=O)C=C(C)OP(=O)(OC)OC | inactive | –
O=C(O)COc1nc(Cl)c(Cl)cc1Cl | inactive | –
COP(N)(=O)SC (stereo not given) | inactive | –
C=CC1(C)OC(=O)N(c2cc(Cl)cc(Cl)c2)C1=O (stereo not given) | – | 18.8 µM (active)
Cc1cc(Cl)ccc1OCC(=O)O | – | 50 µM (active)
CCCN(CCC)c1c([N+](=O)[O-])cc(S(N)(=O)=O)cc1[N+](=O)[O-] | inactive | 87.5 µM (active)
CCOC(=O)C(Cl)Cc1cc(-n2nc(C)n(C(F)F)c2=O)c(F)cc1Cl (stereo not given) | inactive | –
CS/C(C)=N/OC(=O)N(C)SN(C)C(=O)O/N=C(\C)SC | inactive | –
O=C(O)c1nc(Cl)ccc1Cl | inactive | 50 µM (active)

Compound | outcome | AC50
CCOC(=O)CC(SP(=S)(OC)OC)C(=O)OCC (stereo not given) | – | 13.8 µM (active)
CC(C)C1(C)N=C(c2nc3ccccc3cc2C(=O)O)NC1=O (stereo not given) | – | 28.7 µM (active)
CCCCC(CC)COC(=O)c1ccccc1C(=O)OCC(CC)CCCC (stereo not given) | – | 50 µM (active)
CC1=C(C(=O)Nc2ccccc2)SCCO1 | – | 50 µM (active)
CCON=C(CC)C1=C(O)CC(c2c(C)cc(C)cc2C)CC1=O (stereo not given) | inactive | –
COC(=O)c1ccccc1C(=O)OC | inactive | –
CC1COC(Cn2cncn2)(c2ccc(Oc3ccc(Cl)cc3)cc2Cl)O1 (stereo not given) | inactive | –
COc1ccc(C(c2ccc(OC)cc2)C(Cl)(Cl)Cl)cc1 | inactive | –
OC(c1ccc(Cl)cc1)(c1cncnc1)c1ccccc1Cl (stereo not given) | – | 86.6 µM (active)
CCOP(=S)(OCC)SCn1c(=O)oc2cc(Cl)ccc21 | – | 75.3 µM (active)
CC(C)(C)c1ccc(CSc2cnn(C(C)(C)C)c(=O)c2Cl)cc1 | – | 2.36 µM (active)
C=CCC1=C(C)C(OC(=O)C2C(C=C(C)C)C2(C)C)CC1=O (stereo not given) | inactive | –
CNC(=O)ON=CC(C)(C)SC | inactive | –
Fc1ccc(Oc2ccnc3cc(Cl)cc(Cl)c23)cc1 | – | 14.1 µM (active)
N#CC(CCc1ccc(Cl)cc1)(Cn1cncn1)c1ccccc1 (stereo not given) | – | 85.6 µM (active)
CN(C)C(=S)SSC(=S)N(C)C | inactive | –
COC(=O)C(C)Oc1ccc(Oc2ccc(Cl)cc2Cl)cc1 (stereo not given) | inactive | –
COC(=O)N(OC)c1ccccc1COc1ccn(-c2ccc(Cl)cc2)n1 | – | 12.4 µM (active)
N#Cc1cc(Br)c(O)c(Br)c1 | – | 12.9 µM (active)
